# Compound activity (PubChem BioAssay)
# U2OS ROS induce = inducers of reactive oxygen species in cancer cells; ROS induction (% of piperlongumine), % at 10 µM; U2OS ROS induction, H2DCF-DA fluorescence; actives 2% (n = 46,000); AID 624156; in the data active = ROS induction above about 79%, passing the limit was not always enough;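 note: 0% = DMSO vehicle median and 100% = reference compound median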
# An asterisk follows results filed as active. The sample as a whole holds a higher share of hits than the screen did.
SMILES,U2OS ROS induce
Cc1ccn2c(-c3nnco3)c(C)nc2c1,25
C[C@@H]1CN([C@@H](C)CO)C(=O)c2cc(NC(=O)c3ccncc3)ccc2O[C@@H]1CN(C)Cc1ccccc1,-22
Cc1noc(C)c1NC(=O)Nc1cccc2c1O[C@@H](CN(C)C)[C@H](C)CN([C@@H](C)CO)C2=O,1
Cc1ccc(O)c(C2=Nc3ccccc3N=C(C(F)(F)F)C2)c1,12
C[C@H](CO)N1C[C@H](C)[C@@H](CN(C)C(=O)Nc2ccc(F)cc2)Oc2c(NC(=O)NC3CCCCC3)cccc2C1=O,2
S=C(Nc1ccccc1)N1CCC(c2ccccc2)=N1,-4
C[C@H](CO)N1C[C@H](C)[C@@H](CN(C)S(=O)(=O)c2ccccc2)OCc2cn(nn2)CCCC1=O,9
CCOC(=O)c1ccc2nc(C(F)(F)F)nc(NCc3ccc(Cl)cc3)c2c1,10
CSc1ccccc1NC(=O)c1cnn2c(C(F)(F)F)cc(-c3ccco3)nc12,171*
O=C(CCCCC(=O)N/N=C/c1c(F)c(F)c(F)c(F)c1F)NO,145*
COC(=O)C(CC#Cc1ccc2c(c1)[C@]1(C(=O)N2)[C@H](C(=O)N2CCc3cc(OC)c(OC)cc3C2)[C@H]2C(=O)O[C@H](c3ccccc3)[C@H](c3ccccc3)N2[C@@H]1c1ccc(OCCO)cc1)C(=O)OC,26
COc1ccc(-c2oc3c(OC)c(OC)c(OC)c(O)c3c(=O)c2OC)cc1OC,102*
Cc1cnn(CCCNC(=O)c2cc(-c3cccnc3)nc3ccc(Cl)cc23)c1,2
CCN(CC(=O)Nc1ccccc1)S(=O)(=O)c1ccc(Cl)cc1,-3
C=CCNC(=O)[C@@H]1[C@H]2C(=O)O[C@H](c3ccccc3)[C@H](c3ccccc3)N2[C@H](c2ccccc2OCCO)[C@@]12C(=O)N(C(=O)OCCOC)c1ccc(C#CC3=CCCCC3)cc12,58
ONC=Nc1ccc2nnc(-c3ccccc3)n2n1,21
OCCN(Cc1ccccc1)c1ncnc2c1sc1nc(N3CCOCC3)c3c(c12)CCCC3,59
C[C@@H]1CN([C@@H](C)CO)C(=O)c2cccc(NC(=O)c3ccncc3)c2O[C@H]1CN(C)C(=O)Nc1ccc(F)cc1,-6
O=C(COc1nc(-c2cccs2)cc(C(F)(F)F)n1)Nc1ccc(Cl)cc1Cl,4
CC(=O)ON1C(C)(C)CC(OC(=O)c2ccco2)CC1(C)C,-8
COc1ccc(C)cc1N(CC(=O)Nc1cccc(Cl)c1Cl)S(C)(=O)=O,85*
Cc1ccccc1/C=N/n1c(C)cc(C)c(C#N)c1=O,0
CCN(CC)/C(=N/S(=O)(=O)c1ccc(Cl)cc1)c1ccccc1,-4
Cc1ccc2c(c1)c1nc3ccccc3nc1n2CC(=O)N(c1ccccc1)C(C)C,-8
O=S(=O)(NC[C@@H]1CCCN(Cc2cccc(OCCO)c2)C1)c1ccc(Cl)cc1,-6
SMILES,U2OS ROS induce
C[C@@H]1CN([C@@H](C)CO)C(=O)c2cccc(NC(=O)Nc3ccccc3)c2O[C@H]1CN(C)Cc1ccc(Oc2ccccc2)cc1,105*
COc1ccc(C(=O)NCCc2nc3ccccc3[nH]2)cc1OC,-2
COc1c(CC=C(C)C)c2c(c3oc(=O)c(-c4ccc(OC(C)=O)cc4)c(OC(C)=O)c13)C=CC(C)(C)O2,-5
COc1ccc(-c2csc(N3CCCC3C(=O)OCc3ccccc3)n2)cc1 (stereo not given),-19
NC(=O)CSc1oc(-c2ccccc2)nc1S(=O)(=O)c1ccccc1,0
COc1ccc(C#Cc2cnc3c(c2)C(=O)N([C@H](C)CO)C[C@H](C)[C@H](CN(C)C(=O)Nc2cccc4ccccc24)O3)cc1OC,148*
CC(=O)N(C)c1ccc(NC(=O)COc2ccc([N+](=O)[O-])cc2)cc1,-14
CN(C(=O)CSc1nncn2c1cc1sccc12)c1ccccc1,-2
O=C(CSc1ncnc2c1nnn2Cc1ccc(F)cc1)OCc1ccccc1,46
C[C@@H]1CN([C@@H](C)CO)C(=O)c2cccc(NS(=O)(=O)c3ccccc3)c2O[C@H]1CN(C)Cc1ccc(Cl)c(Cl)c1,151*
C[C@@H]1CN([C@@H](C)CO)C(=O)c2cc(NC(=O)Cn3cnnn3)ccc2O[C@@H]1CN(C)C(=O)Nc1ccc(C(F)(F)F)cc1,3
C[C@H]1CN([C@@H](C)CO)C(=O)c2cc(NC(=O)Cc3ccccc3)ccc2O[C@H]1CN(C)Cc1ccccc1,-3
C[C@H](CO)N1C[C@H](C)[C@@H](CN(C)Cc2ccc(-c3ccccc3)cc2)Oc2c(NC(=O)C3CCOCC3)cccc2C1=O,26
O=C1CC(C(=O)Nc2ccccc2)N=C(Nc2nc3ccccc3s2)N1 (stereo not given),-12
CNC[C@@H]1Oc2ccc(NS(=O)(=O)c3c(C)noc3C)cc2CC(=O)N([C@H](C)CO)C[C@@H]1C,-6
Nc1nc(SC/C=C/c2ccccc2)nc2sc3c(c12)CCCC3,15
Cc1ccc(-c2nc(S(=O)(=O)c3ccc(F)cc3)c(NCc3ccco3)o2)cc1,6
COC(=O)CCCCCCC(=O)N/N=C/C[C@H](O)[C@H](O)[C@@H](C)O,4
Cc1ccc(S(=O)(=O)Nc2cccc3c2O[C@@H](CN(C)C(=O)Nc2ccc(C(F)(F)F)cc2)[C@@H](C)CN([C@H](C)CO)C3=O)cc1,8
CC(C)NC(=O)N(C)C[C@@H]1Oc2c(NS(=O)(=O)c3ccc(Cl)cc3)cccc2C(=O)N([C@H](C)CO)C[C@H]1C,-1
C[C@H]1CN([C@@H](C)CO)C(=O)c2cccc(NS(=O)(=O)c3ccc(F)cc3)c2O[C@@H]1CN(C)C(=O)Nc1cccc2ccccc12,9
CC(=O)Nc1ccc(Nc2ncnc3c2c(-c2ccccc2)cn3-c2cccc(C)c2)cc1,97*
COCCOC(=O)N1C(=O)[C@@]2(c3cc(C#CC4=CCCCC4)ccc31)[C@H](C(=O)NC[C@H](O)c1ccccc1)[C@H]1C(=O)O[C@H](c3ccccc3)[C@H](c3ccccc3)N1[C@@H]2c1ccccc1OCCO,65
C[C@H]1CN([C@@H](C)CO)C(=O)c2cccc(NC(=O)NC3CCCCC3)c2O[C@H]1CN(C)Cc1ccc(-c2ccccc2)cc1,12
O=C(COc1ccccc1Cl)Nc1ccc2oc(-c3ccccc3Br)nc2c1,-5
C=CCN1Cc2ccccc2[C@@H]2OC(c3ccc(OCCCO)cc3)=N[C@]2(CC=C)C1=O,20
CC(NC(=O)/C=C/c1ccccc1Cl)c1ccccc1 (stereo not given),-1
